# Entries with a potency or affinity are not part of this list. The source made the active and inactive calls.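 The calls were made as follows: active = compounds lowering cell ATP signal whose fitted half-maximal concentration is at most twice the top tested dose; inconclusive = flat curve with 30 to 70% signal loss, or poor fit; inactive = the rest.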
# Assay: HEK293T cell cytotoxicity, dose response, cytotoxicity control, CellTiter-Glo luminescence, dry powder, set 6 (AID 651949)
row,Structure (SMILES),outcome
1,Clc1ccc(-c2nnc(SCc3ccccc3)o2)cc1,inactive
2,c1ccc(CSc2nnc(-c3ccccc3)o2)cc1,inactive

# From PubChem BioAssay AID651949 (Broad Institute, 2012)
